For test [1], the target named is Protein kinase C gamma type (Homo sapiens) (UniProt P05129). Conditions: at 1 µM.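 Also: each value is an averaged percent inhibition of the enzyme.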
Test [2] addresses T1, Protein kinase C iota type (Homo sapiens) (UniProt P41743).
T1 sequence (whole entry): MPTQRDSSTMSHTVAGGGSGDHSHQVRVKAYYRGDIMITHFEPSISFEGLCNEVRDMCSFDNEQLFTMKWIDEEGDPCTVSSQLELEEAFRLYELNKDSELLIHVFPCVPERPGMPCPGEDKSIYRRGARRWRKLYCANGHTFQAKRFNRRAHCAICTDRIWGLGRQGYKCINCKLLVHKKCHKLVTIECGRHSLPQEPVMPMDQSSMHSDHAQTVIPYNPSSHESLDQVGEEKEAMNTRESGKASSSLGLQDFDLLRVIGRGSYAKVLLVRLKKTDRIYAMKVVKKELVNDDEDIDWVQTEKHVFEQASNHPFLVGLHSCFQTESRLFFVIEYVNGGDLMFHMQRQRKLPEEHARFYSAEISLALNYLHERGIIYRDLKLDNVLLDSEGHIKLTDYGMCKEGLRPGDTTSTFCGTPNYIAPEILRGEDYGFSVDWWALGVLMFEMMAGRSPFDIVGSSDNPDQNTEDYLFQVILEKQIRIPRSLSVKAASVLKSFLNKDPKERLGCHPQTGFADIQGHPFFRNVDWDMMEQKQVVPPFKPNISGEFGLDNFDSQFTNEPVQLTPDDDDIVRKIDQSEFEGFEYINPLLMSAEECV
Particulars: at 0.1 µM.

The target of test [3] is T1, Protein kinase C iota type (Homo sapiens). Particulars: at 1 µM.
The target of test [4] is Protein kinase C theta type (Homo sapiens) (UniProt Q04759). Particulars: at 0.1 µM.
For test [5] the target is unchanged. Particulars: at 1 µM.
For test [6], the target named is Protein kinase C beta type (Homo sapiens) (UniProt P05771). Conditions: at 0.1 µM.
Test [7] shares this target. Conditions: at 1 µM.
Test [8] deals with T2, Serine/threonine-protein kinase D1 (Homo sapiens) (UniProt Q15139).
T2 sequence (whole entry): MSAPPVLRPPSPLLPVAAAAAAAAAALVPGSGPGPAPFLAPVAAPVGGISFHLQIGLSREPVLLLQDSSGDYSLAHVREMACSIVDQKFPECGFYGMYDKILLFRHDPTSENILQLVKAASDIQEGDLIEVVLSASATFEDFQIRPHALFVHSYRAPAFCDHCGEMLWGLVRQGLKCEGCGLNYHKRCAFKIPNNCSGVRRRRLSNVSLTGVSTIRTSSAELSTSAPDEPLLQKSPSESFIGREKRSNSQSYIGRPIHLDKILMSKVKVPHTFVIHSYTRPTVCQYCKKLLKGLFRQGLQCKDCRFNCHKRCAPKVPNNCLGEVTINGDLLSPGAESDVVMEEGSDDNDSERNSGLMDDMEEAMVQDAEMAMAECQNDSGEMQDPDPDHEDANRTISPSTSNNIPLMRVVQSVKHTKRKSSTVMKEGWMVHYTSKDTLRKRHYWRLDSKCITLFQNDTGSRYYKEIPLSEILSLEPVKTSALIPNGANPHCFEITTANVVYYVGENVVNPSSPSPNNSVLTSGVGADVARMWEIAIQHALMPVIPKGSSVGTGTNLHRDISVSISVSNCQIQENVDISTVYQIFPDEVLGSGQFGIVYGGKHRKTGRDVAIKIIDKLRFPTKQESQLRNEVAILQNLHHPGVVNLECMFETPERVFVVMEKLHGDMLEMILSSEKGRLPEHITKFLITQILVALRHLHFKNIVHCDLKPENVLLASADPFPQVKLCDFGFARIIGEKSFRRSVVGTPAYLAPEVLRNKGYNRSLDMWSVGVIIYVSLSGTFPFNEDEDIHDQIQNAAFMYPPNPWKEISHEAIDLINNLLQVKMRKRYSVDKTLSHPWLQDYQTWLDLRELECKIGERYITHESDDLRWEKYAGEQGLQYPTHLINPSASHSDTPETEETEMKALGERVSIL
Particulars: at 0.1 µM.

In test [9] the target is T2, Serine/threonine-protein kinase D1 (Homo sapiens). Particulars: at 1 µM.
Test [10] concerns the target T3, Serine/threonine-protein kinase D2 (Homo sapiens) (UniProt Q9BZL6).
T3 sequence (whole entry): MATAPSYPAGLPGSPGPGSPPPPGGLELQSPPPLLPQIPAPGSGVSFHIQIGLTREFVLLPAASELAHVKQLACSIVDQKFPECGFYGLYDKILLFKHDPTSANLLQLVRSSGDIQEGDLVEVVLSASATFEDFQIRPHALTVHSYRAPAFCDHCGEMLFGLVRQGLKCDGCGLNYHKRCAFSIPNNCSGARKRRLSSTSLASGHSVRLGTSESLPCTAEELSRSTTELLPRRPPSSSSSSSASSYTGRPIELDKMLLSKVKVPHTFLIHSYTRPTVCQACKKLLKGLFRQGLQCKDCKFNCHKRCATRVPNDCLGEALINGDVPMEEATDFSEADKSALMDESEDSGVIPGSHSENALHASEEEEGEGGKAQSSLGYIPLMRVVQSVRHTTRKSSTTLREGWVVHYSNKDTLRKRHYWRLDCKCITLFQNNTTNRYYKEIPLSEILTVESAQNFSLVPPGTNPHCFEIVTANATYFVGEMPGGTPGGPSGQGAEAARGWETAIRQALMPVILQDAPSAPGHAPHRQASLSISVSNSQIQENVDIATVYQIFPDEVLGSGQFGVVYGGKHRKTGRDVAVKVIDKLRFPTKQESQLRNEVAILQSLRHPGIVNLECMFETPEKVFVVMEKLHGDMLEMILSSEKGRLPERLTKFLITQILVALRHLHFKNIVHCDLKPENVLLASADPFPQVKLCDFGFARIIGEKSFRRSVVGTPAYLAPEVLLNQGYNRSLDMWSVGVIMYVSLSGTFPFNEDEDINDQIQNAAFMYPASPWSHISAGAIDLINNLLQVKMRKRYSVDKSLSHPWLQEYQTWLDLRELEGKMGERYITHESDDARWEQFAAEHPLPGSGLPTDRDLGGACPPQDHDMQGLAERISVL
Particulars: at 0.1 µM.

Test [11] has as its target T3, Serine/threonine-protein kinase D2 (Homo sapiens). Particulars: at 1 µM.
Test [12] deals with T4, Serine/threonine-protein kinase D3 (Homo sapiens) (UniProt O94806).
T4 sequence (whole entry): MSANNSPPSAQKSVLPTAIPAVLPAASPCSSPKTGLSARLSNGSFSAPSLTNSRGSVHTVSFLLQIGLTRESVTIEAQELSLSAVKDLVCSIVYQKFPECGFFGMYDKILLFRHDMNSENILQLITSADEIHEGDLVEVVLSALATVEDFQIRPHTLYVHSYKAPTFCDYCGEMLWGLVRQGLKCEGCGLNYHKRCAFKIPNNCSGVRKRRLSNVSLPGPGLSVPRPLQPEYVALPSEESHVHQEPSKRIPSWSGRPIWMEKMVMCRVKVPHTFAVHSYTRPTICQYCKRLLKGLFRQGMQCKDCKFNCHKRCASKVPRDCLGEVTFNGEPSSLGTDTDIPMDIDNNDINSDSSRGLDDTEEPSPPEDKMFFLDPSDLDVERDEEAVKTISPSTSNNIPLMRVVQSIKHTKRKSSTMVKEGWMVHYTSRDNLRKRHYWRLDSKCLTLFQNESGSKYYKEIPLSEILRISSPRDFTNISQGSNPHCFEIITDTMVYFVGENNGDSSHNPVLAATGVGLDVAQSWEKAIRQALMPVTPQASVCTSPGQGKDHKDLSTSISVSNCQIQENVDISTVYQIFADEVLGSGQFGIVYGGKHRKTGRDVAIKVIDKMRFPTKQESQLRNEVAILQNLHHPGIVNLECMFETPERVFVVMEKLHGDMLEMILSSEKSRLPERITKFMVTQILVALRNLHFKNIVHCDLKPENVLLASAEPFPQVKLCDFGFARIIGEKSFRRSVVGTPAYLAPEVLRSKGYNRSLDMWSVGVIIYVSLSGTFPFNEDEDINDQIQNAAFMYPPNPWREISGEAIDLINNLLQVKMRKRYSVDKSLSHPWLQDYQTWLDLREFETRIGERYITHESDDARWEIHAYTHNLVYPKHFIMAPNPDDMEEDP
Conditions: at 0.1 µM.

Test [13] addresses T4, Serine/threonine-protein kinase D3 (Homo sapiens). Particulars: at 1 µM.
In test [14] the target is T5, cGMP-dependent protein kinase 1 (Homo sapiens) (UniProt Q13976).
T5 sequence (whole entry): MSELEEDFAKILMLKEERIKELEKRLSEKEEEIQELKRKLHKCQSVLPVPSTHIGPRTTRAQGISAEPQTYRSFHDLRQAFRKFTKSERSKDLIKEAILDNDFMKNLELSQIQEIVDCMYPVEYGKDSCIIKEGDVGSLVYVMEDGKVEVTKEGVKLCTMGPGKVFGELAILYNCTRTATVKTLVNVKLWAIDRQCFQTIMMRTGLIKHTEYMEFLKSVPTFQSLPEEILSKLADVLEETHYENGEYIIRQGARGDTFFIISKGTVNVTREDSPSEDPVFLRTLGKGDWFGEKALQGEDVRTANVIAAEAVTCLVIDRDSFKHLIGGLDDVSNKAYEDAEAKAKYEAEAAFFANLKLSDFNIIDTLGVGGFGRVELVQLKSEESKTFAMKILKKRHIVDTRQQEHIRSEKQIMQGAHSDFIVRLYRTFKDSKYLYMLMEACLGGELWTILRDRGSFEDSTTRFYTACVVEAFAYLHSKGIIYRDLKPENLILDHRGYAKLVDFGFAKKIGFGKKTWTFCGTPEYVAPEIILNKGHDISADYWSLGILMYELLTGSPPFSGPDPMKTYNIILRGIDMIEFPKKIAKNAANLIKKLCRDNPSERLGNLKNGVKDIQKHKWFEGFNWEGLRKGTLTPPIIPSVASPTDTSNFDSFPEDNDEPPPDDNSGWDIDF
Conditions: at 0.1 µM.

For test [15], the target named is T5, cGMP-dependent protein kinase 1 (Homo sapiens). Particulars: at 1 µM.
Test [16] deals with T6, cGMP-dependent protein kinase 2 (Homo sapiens) (UniProt Q13237).
T6 sequence (whole entry): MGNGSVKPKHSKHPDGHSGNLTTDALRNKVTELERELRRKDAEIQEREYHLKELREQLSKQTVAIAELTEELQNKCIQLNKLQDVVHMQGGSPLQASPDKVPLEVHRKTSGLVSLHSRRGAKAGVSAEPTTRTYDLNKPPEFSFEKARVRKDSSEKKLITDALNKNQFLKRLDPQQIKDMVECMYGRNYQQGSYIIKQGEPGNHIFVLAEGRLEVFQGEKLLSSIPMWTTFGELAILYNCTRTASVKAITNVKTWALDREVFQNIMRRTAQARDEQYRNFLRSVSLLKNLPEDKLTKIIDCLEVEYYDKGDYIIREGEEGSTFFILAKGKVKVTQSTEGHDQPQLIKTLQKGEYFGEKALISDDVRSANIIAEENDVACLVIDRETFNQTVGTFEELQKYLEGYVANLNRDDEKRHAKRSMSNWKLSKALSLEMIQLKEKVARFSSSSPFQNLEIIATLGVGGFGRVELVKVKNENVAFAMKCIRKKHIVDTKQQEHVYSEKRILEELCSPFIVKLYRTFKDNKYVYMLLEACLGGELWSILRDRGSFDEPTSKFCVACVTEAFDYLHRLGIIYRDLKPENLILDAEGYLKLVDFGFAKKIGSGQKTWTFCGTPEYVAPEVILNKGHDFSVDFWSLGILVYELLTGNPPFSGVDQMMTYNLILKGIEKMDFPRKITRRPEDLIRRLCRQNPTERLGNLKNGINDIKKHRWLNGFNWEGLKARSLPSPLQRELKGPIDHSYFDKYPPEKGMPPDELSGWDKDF
Conditions: at 0.1 µM.

Test [17] deals with T6, cGMP-dependent protein kinase 2 (Homo sapiens). Particulars: at 1 µM.
The target in test [18] is T7, cAMP-dependent protein kinase catalytic subunit PRKX (Homo sapiens) (UniProt P51817).
T7 sequence (whole entry): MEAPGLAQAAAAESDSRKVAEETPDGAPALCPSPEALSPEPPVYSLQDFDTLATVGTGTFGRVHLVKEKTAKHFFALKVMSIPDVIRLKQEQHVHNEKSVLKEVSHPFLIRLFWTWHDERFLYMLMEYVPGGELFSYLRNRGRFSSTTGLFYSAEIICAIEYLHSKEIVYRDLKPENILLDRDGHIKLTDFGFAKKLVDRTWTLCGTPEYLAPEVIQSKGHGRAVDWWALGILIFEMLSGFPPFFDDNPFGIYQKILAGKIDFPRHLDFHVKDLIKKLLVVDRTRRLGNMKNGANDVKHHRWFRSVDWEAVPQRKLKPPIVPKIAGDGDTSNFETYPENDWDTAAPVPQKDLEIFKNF
Particulars: at 0.1 µM.

Test [19] has as its target T7, cAMP-dependent protein kinase catalytic subunit PRKX (Homo sapiens). Conditions: at 1 µM.
Test [20] concerns the target Rho-associated protein kinase 1 (Homo sapiens) (UniProt Q13464). Particulars: at 0.1 µM.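 Also: values are mean percent inhibition of ROCK1.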

Sequence of Protein kinase C theta type (Homo sapiens) (Q04759 whole entry, looked up): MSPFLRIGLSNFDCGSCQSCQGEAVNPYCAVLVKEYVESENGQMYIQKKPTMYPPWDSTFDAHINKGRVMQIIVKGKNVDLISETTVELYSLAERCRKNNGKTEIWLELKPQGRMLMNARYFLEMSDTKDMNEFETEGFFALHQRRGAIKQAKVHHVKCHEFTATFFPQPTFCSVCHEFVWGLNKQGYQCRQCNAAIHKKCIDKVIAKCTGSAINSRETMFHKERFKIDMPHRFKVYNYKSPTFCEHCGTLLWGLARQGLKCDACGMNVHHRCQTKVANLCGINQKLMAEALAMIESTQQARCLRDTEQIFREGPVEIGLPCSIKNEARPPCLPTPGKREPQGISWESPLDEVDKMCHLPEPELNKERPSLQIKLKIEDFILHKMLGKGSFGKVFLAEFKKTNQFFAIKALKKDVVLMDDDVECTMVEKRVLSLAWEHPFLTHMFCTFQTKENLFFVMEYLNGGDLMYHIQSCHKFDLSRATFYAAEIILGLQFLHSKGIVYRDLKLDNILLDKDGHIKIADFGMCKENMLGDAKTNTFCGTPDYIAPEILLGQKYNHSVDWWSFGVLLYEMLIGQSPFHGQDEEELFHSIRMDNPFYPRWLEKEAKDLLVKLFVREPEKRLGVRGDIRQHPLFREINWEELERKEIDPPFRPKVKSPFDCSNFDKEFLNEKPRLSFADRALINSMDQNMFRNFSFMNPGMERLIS
Sequence of Protein kinase C beta type (Homo sapiens) (P05771 2-671 limits assumed): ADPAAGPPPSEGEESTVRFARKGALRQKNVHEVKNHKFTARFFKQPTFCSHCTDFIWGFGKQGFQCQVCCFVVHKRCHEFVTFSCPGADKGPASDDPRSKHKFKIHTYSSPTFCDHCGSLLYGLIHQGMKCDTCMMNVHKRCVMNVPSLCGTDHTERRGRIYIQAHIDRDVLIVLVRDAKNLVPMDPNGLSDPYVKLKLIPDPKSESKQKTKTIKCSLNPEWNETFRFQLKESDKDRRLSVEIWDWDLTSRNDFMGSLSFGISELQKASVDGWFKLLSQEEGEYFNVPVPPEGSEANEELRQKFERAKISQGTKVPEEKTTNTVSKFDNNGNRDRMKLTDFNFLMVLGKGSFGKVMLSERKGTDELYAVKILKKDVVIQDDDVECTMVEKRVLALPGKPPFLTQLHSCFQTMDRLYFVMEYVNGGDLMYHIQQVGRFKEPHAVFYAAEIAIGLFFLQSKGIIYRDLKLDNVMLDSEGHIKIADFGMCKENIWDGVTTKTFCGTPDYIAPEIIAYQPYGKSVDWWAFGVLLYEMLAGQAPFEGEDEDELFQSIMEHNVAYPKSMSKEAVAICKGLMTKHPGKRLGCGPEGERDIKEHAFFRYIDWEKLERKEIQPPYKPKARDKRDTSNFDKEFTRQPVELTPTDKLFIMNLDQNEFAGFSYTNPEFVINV
Sequence of Rho-associated protein kinase 1 (Homo sapiens) (Q13464 2-1354 limits assumed): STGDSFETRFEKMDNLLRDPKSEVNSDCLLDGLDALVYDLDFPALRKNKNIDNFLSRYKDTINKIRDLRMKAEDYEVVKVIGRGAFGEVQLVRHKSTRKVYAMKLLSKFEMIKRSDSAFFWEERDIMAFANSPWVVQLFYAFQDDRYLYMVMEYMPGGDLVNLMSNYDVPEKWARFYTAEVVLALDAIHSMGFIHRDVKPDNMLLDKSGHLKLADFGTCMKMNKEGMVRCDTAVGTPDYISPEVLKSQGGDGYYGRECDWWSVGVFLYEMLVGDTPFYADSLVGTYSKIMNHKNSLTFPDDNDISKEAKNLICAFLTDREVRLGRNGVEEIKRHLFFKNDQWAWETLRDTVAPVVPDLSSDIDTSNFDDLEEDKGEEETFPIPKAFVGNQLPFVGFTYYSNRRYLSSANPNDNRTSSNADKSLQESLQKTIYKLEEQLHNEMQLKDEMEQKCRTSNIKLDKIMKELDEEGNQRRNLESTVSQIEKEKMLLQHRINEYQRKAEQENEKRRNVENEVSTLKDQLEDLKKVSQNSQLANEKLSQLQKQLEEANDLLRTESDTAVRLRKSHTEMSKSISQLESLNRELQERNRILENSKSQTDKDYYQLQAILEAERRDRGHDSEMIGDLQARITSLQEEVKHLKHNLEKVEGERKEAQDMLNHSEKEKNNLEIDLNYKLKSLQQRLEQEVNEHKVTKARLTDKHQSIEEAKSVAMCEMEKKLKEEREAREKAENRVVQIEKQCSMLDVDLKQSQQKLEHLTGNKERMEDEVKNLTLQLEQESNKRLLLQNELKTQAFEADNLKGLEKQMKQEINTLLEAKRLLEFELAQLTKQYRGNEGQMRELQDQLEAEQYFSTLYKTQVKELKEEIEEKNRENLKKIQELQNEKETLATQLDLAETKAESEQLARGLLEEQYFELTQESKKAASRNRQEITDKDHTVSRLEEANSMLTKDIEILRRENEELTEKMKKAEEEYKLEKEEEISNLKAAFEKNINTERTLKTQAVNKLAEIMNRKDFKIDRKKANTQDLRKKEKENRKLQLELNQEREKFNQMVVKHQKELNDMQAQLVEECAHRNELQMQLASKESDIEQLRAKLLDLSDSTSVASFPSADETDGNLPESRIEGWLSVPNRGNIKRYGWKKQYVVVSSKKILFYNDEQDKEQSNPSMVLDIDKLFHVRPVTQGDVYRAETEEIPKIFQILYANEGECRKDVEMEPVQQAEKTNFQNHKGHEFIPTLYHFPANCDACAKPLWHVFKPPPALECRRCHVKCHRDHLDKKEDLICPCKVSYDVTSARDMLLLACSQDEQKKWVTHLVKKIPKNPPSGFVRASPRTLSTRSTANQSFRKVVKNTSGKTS

As usually defined, the inhibition is the change of the read-out against control, counted positive when it falls. For the compound `CCS(=O)(=O)c1ccc(OC)c(Nc2ncc(-c3ccccc3Cl)o2)c1`, the inhibition in test [1] was 5.15%; in test [2], 0.15%; in test [3], -1.52%; in [4] it was -0.01%; in test [5] it was 2.29%; in [6], -0.13%. In addition, the inhibition amounted to 2.01% in [7]; 1.52% in test [8]; 1.41% in test [9]; 1.21% in [10]; 1.98% in test [11]; 0.34% in test [12]. Moreover, the inhibition in [13] is 0.32%; in test [14], 1.27%; in [15] it was 3.79%; in [16], 0.72%; in test [17], 2.95%; in test [18], 0.64%. The inhibition was 0.38% in [19] and -0.11% in test [20].
